Compound activity deposited in PubChem by National Center for Advancing Translational Sciences (NCATS).
RORg inh – ROR gamma (mouse) transcription inhibition | P51450 | Drosophila S2 Gal4-RORgamma UAS-luciferase reporter, 20 h | Potency, µM (doses to about 53.6 µM), for inactives: top-dose activity change, negative = inhibition, usual class: inhibitors | 310,000 tested, 5.4% active; further: on the % scale 0 is the no-effect control and ±100 the full control effect; nearly all actives have a fitted effect of over 60% in size
Target sequence (P51450 whole entry, looked up, the tested form may be a part): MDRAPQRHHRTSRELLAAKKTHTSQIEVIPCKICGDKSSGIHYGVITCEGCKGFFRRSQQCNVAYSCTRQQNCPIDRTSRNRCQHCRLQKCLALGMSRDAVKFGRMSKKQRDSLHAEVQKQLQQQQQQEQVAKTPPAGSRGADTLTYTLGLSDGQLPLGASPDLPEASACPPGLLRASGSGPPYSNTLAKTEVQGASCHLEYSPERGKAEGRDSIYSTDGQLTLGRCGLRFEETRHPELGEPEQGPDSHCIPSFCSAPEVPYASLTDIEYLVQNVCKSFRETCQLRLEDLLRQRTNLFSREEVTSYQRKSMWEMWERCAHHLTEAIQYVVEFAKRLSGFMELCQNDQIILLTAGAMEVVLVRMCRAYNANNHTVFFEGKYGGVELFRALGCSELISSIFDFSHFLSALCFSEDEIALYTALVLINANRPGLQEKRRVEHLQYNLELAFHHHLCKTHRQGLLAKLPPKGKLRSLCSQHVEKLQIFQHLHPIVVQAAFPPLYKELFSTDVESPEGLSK
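Luciferase reporter read in Schneider cells carrying Gal4-RORγ (mouse) and UAS-Photinus luciferase; cells given compound 1 h before 700 uM copper sulfate induction, then incubated 20 h at ambient temperature.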
VP16 counter – Gal4-VP16 reporter inhibition counter-screen; Drosophila S2 Gal4-VP16 UAS-luciferase, luminescence, 20 h; Potency, µM (series often up to 53.6 µM), without a hit: top-dose activity, negative = inhibition, most hits filed as inhibitors; 310,000 tested, 3.5% active;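 further: Gal4-VP16 expression switched on by copper sulfate through the metallothionein promoter; on the % scale 0 is the no-effect control and ±100 the full control effect; nearly all actives have a fitted effect of over 50% in size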
TGFb inhibitor – TGF-b pathway inhibition. Potency, µM (series often up to 46.1 µM), for inactives: at the top dose activity, negative = inhibition, usual class: inhibitors. HepG2 CAGA-GFP TGF-b/SMAD3 reporter, GFP fluorescence, 18 h; TGF-beta stimulated, 500 pg/mL final. AID 588855. 410,000 tested, 1.2% active; further: on the % scale 0 is the no-effect control and ±100 the full control effect; nearly all actives have a fitted effect of over 65% in size
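First, reporter cells (HEPG2 CAGA-GFP) rested 2 h at 37 degrees C. Next, compounds were pinned in and TGF-beta added to 500 pg/mL final. After 18 h, GFP was imaged per cell and summed per well.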
HepG2 viability – HepG2 cytotoxicity, counter-screen for TGF-b inhibitors | Potency, µM (titrated, usually from 46.1 µM), without a hit: top-dose activity change, negative = cytotoxicity, hits mostly cytotoxic | HepG2 CAGA-GFP viability, ATP luminescence, 18 h | 410,000 tested, 0.76% active
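CellTiter-Glo luminescence gave cytotoxicity after 18 hours at 37 degrees C. The cells were HepG2 CAGA-GFP in 1% FBS DMEM, stimulated with 500 pg/mL TGF-beta after compound addition. %Activity was normalised to no-cell wells (complete cell-killing) and DMSO (no toxicity), and curves were fitted and classified.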
S2 tox – reduces viability in counter-screen for ATXN expression inhibitors | S2 cells (HEK-293 line with an ATXN2-luciferase reporter) viability, CellTiter-Fluor protease fluorescence, 24 h | Potency, µM (top dose mostly 56.7 µM), actives largely listed as cytotoxic | 400,000 tested, 0.49% active | AID 651635; further: nearly all actives have a fitted effect of over 40% in size
ATXN2 expr inh – inhibitors of ATXN2 expression. HEK-293 ATXN2-luciferase reporter, luminescence, 24 h. Potency, µM (doses to about 57 µM), for the others: at the top dose activity change, negative = inhibition, actives largely listed as inhibitors. 360,000 tested, 0.72% active; further: on the % scale 0 is the no-effect control and ±100 the full control effect; nearly all actives have a fitted effect of over 55% in size
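ATXN2-luciferase reporter cells (luciferase flanked by upstream and downstream ATXN2 gene portions) were treated 24 h at 37 °C with compounds at up to 57 uM. SteadyGlo luminescence gave expression; GF-AFC fluorescence gave viability.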
* marks the source's active call; other numbers are inactive results; i = inactive; ? = inconclusive; / = not tested or not shown; [ ] = remark or other dose. A selection: hits, their analogues and other compounds. The true share with any hit is near 6.1%. The call rests on the fitted dose curve; in most records, active means well fitted curve in the direction sought with a large enough effect; inconclusive means small, poorly fitted or top-dose-only effect, or another doubt; inactive means no such curve, though single readings can be large; an effect the other way counts as inactive or inconclusive. Potency means the concentration at half of the fitted maximal effect.

SMILES | RORg inh | VP16 counter | TGFb inhibitor | HepG2 viability | S2 tox | ATXN2 expr inh
COc1ccc(-c2cccc(NS(=O)(=O)c3ccc(NC(C)=O)cc3)c2)nn1 | / | / | -23.3% | -15.0% | ? | -13.7%
CN1c2ccccc2C(O)=C(C(=S)Nc2ccccc2)S1(=O)=O | ? | ? | -7.0% | -7.0% | i | -17.5%
CCCNC(=S)Nc1ccc(S(N)(=O)=O)cc1 | 1.8% | -6.3% | 7.0% | -5.5% | i | ?
Cc1ccc(NC(=S)NC(NC(=O)c2ccco2)C(Cl)(Cl)Cl)cc1 (stereo not given) | 11.2µM* | 7.08µM* | ? | -25.4% | i | -14.7%
CCc1ccccc1NC(=S)NN | 11.2µM* | ? | / | / | / | /
Fc1ccc(CNC(=S)Nc2ccccc2F)cc1 | ? | ? | -3.8% | -14.3% | i | /
Cc1ccccc1C(=O)Nc1ccccc1N1CCN(C(=O)c2ccccc2)CC1 | 3.9% | 1.8% | 0.0% | -2.1% | i | -7.3%
COc1cccc(CNC(=O)CC(c2ccc(C)cc2)N2Cc3ccccc3C2=O)c1 (stereo not given) | / | / | 3.0% | -7.1% | i | -3.6%
Cc1onc(-c2ccccc2Cl)c1C(=O)Nc1ccccc1 | -39.1% | -1.2% | 2.7% | -40.2% | i | -10.8%
COc1ccc2[nH]cc(CCNc3ccnc(-c4ccc(C(=O)N(C)C)cc4)n3)c2c1 | 9.5% | 0.3% | / | / | / | /
C[S+](C)CC[C@H](N)C(=O)O | -5.0% | -7.9% | / | / | / | /
CCCCC1CCC(c2nc(-c3ccccn3)no2)CC1 (stereo not given) | ? | 12.6µM* | -0.3% | -36.1% | i | 41.7%
CCOc1ccccc1NC(=O)C(=O)NCCc1sc2nc(-c3ccc(OC)cc3)nn2c1C | / | / | -7.0% | -14.2% | / | /
O=c1c(N2CCN(c3cccc(C(F)(F)F)c3)CC2)csc2ccccc12 | / | / | ? | -92.8% | i | ?
CCOC(=O)c1ccc(N2C(=O)c3n[nH]c(-c4cccs4)c3C2c2ccc(OCC)cc2)cc1 (stereo not given) | / | / | 1.58µM* | -63.8% | ? | ?
CC1(C)CC2(CC(c3ccccc3)Oc3cc(O)ccc32)NC(=O)N1 (stereo not given) | -0.7% | -9.7% | / | / | / | /
Cc1ccc(O)c(N=CC2=C(O)c3ccccc3C2=O)c1 | 3.98µM* | 7.08µM* | -4.1% | -79.3% | i | 38.0%
CC12CCC=CC1C(c1ccc3ccccc3c1Br)N(Cc1ccccc1)C2=O (stereo not given) | -14.0% | -4.5% | ? | -24.0% | / | /
O=C(C1CC1)N1N=C(c2ccc(Cl)cc2)CC1(O)C(F)(F)F (stereo not given) | -0.3% | -1.3% | ? | -34.4% | i | -27.1%
O=S(=O)(Nc1ccc(O)c(Sc2nc3ccccc3s2)c1)c1cc(Cl)ccc1Cl | / | / | ? | -35.0% | i | -4.2%
COc1ccc(Cn2c(CCC(=O)Nc3ccc(OC)c(Cl)c3)nc3cccnc32)cc1 | / | / | ? | -43.1% | ? | -25.7%
Cc1cc(C)n2cc(COc3ccc4ccccc4c3)nc2n1 | -2.2% | -16.0% | ? | -21.4% | i | -0.9%
COC(=O)c1ccccc1NCC(=O)c1ccc(OC)cc1 | 28.9% | 17.8µM* | ? | -4.0% | i | 1.8%
Fc1ccc(-c2nc(-c3cccs3)[nH]c2-c2ccc(F)cc2)cc1 | -25.8% | -16.9% | 14.1µM* | -38.9% | ? | -4.4%
CC(C)(C)C1CCc2[nH]c3ccccc3c(=O)c2C1 (stereo not given) | ? | -29.1% | -11.7% | -19.9% | i | 50.9%
SMILES | RORg inh | VP16 counter | TGFb inhibitor | HepG2 viability | S2 tox | ATXN2 expr inh
COc1ccc(-n2nc3c(N4CCCC(C(=O)NCc5ccccc5C)C4)nnc(C)c3c2C)cc1 (stereo not given) | / | / | 5.01µM* | -73.7% | / | /
S=C1NC2=C(C(c3ccc(Br)cc3)N1)N1CCC2CC1 (stereo not given) | 8.91µM* | -7.3% | 1.8% | 1.1% | i | -13.6%
Cc1ccc(/C=C2\CC(C)CC3=C2NC(=S)NC3c2ccc(C)cc2)cc1 (stereo not given) | 3.16µM* | ? | -57.8% | -6.6% | i | 28.9%
Clc1ccc2c(N/N=C/c3ccccc3Br)ccnc2c1 | -109.5% | 17.8µM* | -5.6% | -39.4% | ? | ?
O=S(=O)(c1ccc(Cl)cc1)c1nc(-c2ccco2)oc1SCc1ccc(F)cc1 | / | / | -24.2% | -18.5% | ? | -12.0%
CC1(C)C(=O)NC2=C1C(=O)C(=O)c1ccccc12 | 1.41µM* | 2.82µM* | / | / | / | /
COc1ccc(-n2ncc3c(N4CCC(C)CC4)ncnc32)cc1 | 8.91µM* | ? | 7.9% | -16.7% | i | -6.8%
Cc1nc(-c2ccccc2)cc(-c2ccccc2)n1 | / | / | 1.6% | -5.9% | i | 16.6%
CCC(=O)N1CCc2cc(Br)cc(S(=O)(=O)CCC(=O)Nc3cccc(Cl)c3)c21 | / | / | -8.6% | 0.7% | i | 7.3%
O=C(c1ccc2c(Cl)c3c(nc2c1)CCCC3)N1CCN(c2ccccc2F)CC1 | / | / | 15.4% | 15.8% | i | 4.5%
COc1cc2c(NC3CCN(C)CC3)nc(N3CCCN(C)CC3)nc2cc1OCCCCCN(C)C | / | / | ? | -21.5% | / | /
Cc1ccc(NC(=S)NCc2ccc3c(c2)OCO3)c(C)c1 | ? | -3.2%[0.365 µM] | -5.4% | -0.1% | i | 4.8%
Cc1ccc(Cl)cc1-c1cc(C(=O)NCc2cc(C(F)(F)F)cc(C(F)(F)F)c2)[nH]n1 | / | / | 11.2µM* | -49.8% | ? | ?
Cc1cccnc1NC(=O)c1ccc(OCC2CCCO2)cc1 (stereo not given) | / | / | 18.6% | 4.0% | i | /
CCCC(=O)NC(=S)Nc1ccccc1F | 3.98µM* | ? | ? | -14.9% | i | 27.0%
Cc1ccc(-c2nc(CS(=O)CC(=O)NCc3ccc(F)cc3)c(C)o2)cc1 (stereo not given) | 11.2µM* | 1.8% | ? | -40.5% | i | /
O=C(Nc1ccc(N2CCOCC2)cc1)c1cnccn1 | 5.01µM* | 7.94µM* | -4.2% | -7.7% | i | 2.51µM*
COc1ccc(-c2nc(CS(=O)CC(=O)NCc3ccc4c(c3)OCO4)c(C)o2)cc1 (stereo not given) | 11.2µM* | 3.8% | -16.3% | -1.5% | i | 9.7%
COc1ccc(OCCn2ccnc2)cc1 | -0.5% | -11.0% | 3.8% | -23.8% | i | -4.1%
COc1cccc(Cn2cnc3c(cnn3C(C)(C)C)c2=O)c1 | / | / | -7.6% | -25.2% | / | /
CCc1ccc(CNCc2c(C(=O)O)c(C)n(Cc3c(F)cccc3Cl)c2C)cc1 | / | / | -14.1% | -20.0% | i | -9.4%
Cn1cnnc1SC1CCCCC1NS(=O)(=O)c1ccccc1 (stereo not given) | -7.1% | -13.2% | -0.9% | -4.7% | i | -1.5%
CCn1c(C(=O)N2CCC(C(=O)N3CCN(c4cccc(C)c4C)CC3)CC2)cc2sccc21 | / | / | 11.2µM* | -12.9% | / | /
COc1cc(NC(=O)N(Cc2ccco2)C2CCN(C(C)=O)CC2)cc(OC)c1OC | / | / | -5.5% | -33.0% | i | 10.4%
